The values that follow come from PubChem BioAssay (NCATS).

Unmarked numbers belong to inactive results. Inconclusive results are not listed. Activity calls are given as the source filed them. Unless noted, calls follow the shape of the dose curve; as a rule, active = well fitted curve in either direction with a large enough effect (not every such curve was filed as active); inconclusive = small, poorly fitted or top-dose-only effect, or another doubt; inactive = flat fitted curve, though single readings scatter. Some results are limits rather than exact numbers.

For assay [1], the target named is Lysosomal acid glucosylceramidase (Homo sapiens) (UniProt P04062). The assay is described as follows: Glucocerebrosidase-p2 (AID 348; in the data active = potency below about 10 µM; also: potency is read from the fitted curve at half-maximal effect). The following applies: purified GBA, blue fluorogenic substrate, 40 min. A digest of the protocol: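 Normal human glucocerebrosidase (0.2 nM) with blue fluorogenic substrate (80 uM final) in citrate/phosphate pH 5.9 with 10mM sodium taurocholate, 0.01% tween-20; 40 min RT, NaOH/glycine stop; fluorescence Ex 365/Em 440; AC50 from a titration from 0.6 nM upwards.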
Sequence of Lysosomal acid glucosylceramidase (Homo sapiens) (P04062 whole entry, looked up): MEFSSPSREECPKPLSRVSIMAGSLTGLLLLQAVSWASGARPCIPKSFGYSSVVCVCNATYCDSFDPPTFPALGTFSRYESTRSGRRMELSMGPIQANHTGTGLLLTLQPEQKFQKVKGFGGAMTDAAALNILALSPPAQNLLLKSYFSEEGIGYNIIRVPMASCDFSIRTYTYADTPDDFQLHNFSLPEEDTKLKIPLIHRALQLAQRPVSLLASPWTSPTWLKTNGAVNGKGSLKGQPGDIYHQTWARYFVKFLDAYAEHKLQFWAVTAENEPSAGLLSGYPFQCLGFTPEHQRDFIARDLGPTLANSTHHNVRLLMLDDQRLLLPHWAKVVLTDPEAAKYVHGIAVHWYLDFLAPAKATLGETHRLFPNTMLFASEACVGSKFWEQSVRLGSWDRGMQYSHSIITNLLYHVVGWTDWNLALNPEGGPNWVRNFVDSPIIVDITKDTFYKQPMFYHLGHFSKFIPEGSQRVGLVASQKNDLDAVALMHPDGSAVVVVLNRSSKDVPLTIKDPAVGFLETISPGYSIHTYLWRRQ

A short description of assay [2]: AP1 Signaling Pathway (AID 357). Also: % is scaled to controls: 0 for no effect and ±100 for the full control effect. Conditions: ME-180 AP-1-bla reporter, EGF-induced, beta-lactamase ratio, 5 h; at 7.69 µM (top of the series) unless noted. Put shortly: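 ME-180 cells with beta-lactamase reporter under AP-1 response element, stimulated with EC50 EGF; compounds tested in titration series, 5 h at 37 °C. CCF4 substrate added 2.5 h at room temperature; 460/530 nm emission ratio gave %activity and AC50.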

In assay [3] the target is Cytochrome P450 1A2 (Homo sapiens) (UniProt P05177). In words: p450-cyp1a2 (AID 410; calls by dose curve; also: potency is read from the fitted curve at half-maximal effect). The following applies: recombinant CYP1A2, luciferin-ME demethylation, luminescence; series mostly up to 57 µM. A digest of the protocol:
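O-Demethylation of luciferin 6' methyl ether by human CYP1A2 is monitored as luciferase luminescence. Substrate sits at Km (100uM); enzyme is 20nM. Values are scaled to 57 uM furafylline as maximal inhibition.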

A short description of assay [4]: Stat Signaling Pathway (AID 446).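 Also: ME-180 cervical cancer cells given 40 pM IL-6 alongside compound; SIE-controlled beta-lactamase reporter measured as 460/530 nm FRET emission ratio; % is scaled to controls: 0 for no effect and ±100 for the full control effect.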 The following applies: ME-180 SIE beta-lactamase reporter, IL-6 stimulated, 5 h; at 7.69 µM (top of the series) unless noted. Put shortly: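 Normalization used AC90 stimulation (300 pM IL-6) and AC90 inhibition (125 nM pan-JAK inhibitor at 40 pM IL-6). The underlying signal is SIE-driven beta-lactamase in ME-180 cells after 5 h IL-6 exposure with compound.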

The target in assay [5] is Glucocorticoid receptor (Homo sapiens) (UniProt P04150). In words: GR-EFC Redistribution (AID 451; calls by dose curve; also: potency is read from the fitted curve at half-maximal effect). Conditions: CHO-K1 GR-EFC translocation, beta-gal luminescence, 2 h. Put shortly:
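CHO-K1 cells expressing nuclear EA and GR-ED fragments of b-gal; compounds titrated up to 46 uM final, 2 h at 37 C. GR nuclear translocation read as complemented b-gal luminescence after 1 h RT detection.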

Assay [6] concerns the target Mitogen-activated protein kinase 10 (Mus musculus) (UniProt Q61831). In words: JNK3 AlphaScreen Assay (AID 530).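 Also: kinase came from lysate of stimulated human HepG2 cells; signal reports phosphorylation of biotinylated GST-cJun 1-79 at Ser73 with 10 µM ATP; % is scaled to controls: 0 for no effect and ±100 for the full control effect.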 The following applies: JNK3 lysate, c-Jun phosphorylation; series mostly up to 57.1 µM. Put shortly:
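Activity was read by AlphaScreen after JNK3-containing HepG2 lysate (cytokine pre-activated) phosphorylated biotinylated GST-cJun with 10 uM ATP at room temperature. Phospho-Ser73 cJun antibody with Protein-A acceptor beads provided detection.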

The target of assay [7] is 3',5'-cyclic-AMP phosphodiesterase 4B (Homo sapiens) (UniProt Q07343). In words: qHTS Assay for Inhibitors of PDE-IV (AID 607; active = well fitted activation curve with a large enough effect in the main read-out, with a control signal flat, not every such curve was filed as active; also: % of control where 0% means no effect). Conditions: HEK293 ACTOne CNG channel cells, membrane potential fluorescence; series mostly up to 22.9 µM. A digest of the protocol: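 HEK293 ACTOne cells with CNG channel (1000/well), endogenous PDE4; membrane potential dye, compounds up to 22.9 uM final. Fluorescence Ex 535/Em 590; RO 20-1724 (100 uM final) as reference.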
Sequence of 3',5'-cyclic-AMP phosphodiesterase 4B (Homo sapiens) (Q07343 whole entry, looked up): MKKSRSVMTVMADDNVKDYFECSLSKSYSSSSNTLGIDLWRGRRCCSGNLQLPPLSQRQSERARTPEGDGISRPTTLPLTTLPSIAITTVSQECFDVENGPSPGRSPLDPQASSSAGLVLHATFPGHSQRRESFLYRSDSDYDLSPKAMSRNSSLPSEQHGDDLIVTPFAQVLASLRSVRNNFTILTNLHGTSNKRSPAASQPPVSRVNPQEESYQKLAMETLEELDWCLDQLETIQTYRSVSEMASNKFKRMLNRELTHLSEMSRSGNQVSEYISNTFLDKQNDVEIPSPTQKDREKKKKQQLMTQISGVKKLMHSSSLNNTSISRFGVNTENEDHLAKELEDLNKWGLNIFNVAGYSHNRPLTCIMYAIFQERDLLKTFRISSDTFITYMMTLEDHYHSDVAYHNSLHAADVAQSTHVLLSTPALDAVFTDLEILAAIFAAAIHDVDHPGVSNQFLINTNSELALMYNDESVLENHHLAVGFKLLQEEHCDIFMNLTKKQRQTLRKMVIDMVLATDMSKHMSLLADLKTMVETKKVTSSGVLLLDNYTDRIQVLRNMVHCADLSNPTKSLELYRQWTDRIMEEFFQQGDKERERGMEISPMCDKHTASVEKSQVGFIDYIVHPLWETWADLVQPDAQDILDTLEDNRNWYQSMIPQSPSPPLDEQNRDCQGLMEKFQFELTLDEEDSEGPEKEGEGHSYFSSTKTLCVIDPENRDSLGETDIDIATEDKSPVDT
In general terms: In qHTS, concentration-response curves come from the screen itself.

The nature of assay [8]: Primary qHTS for small molecule stabilizers of the endoplasmic reticulum resident proteome: Secreted ER Calcium Modulated Protein (SERCaMP) assay (AID 1508630; active = well fitted curve in the direction sought with a large enough effect; an effect the other way counts as inactive or inconclusive; also: % is scaled to controls: 0 for no effect and ±100 for the full control effect). Conditions: SH-SY5Y GLuc-SERCaMP (Gaussia luciferase released on ER calcium loss) secretion, thapsigargin, luminescence; series mostly up to 38.4 µM. Put shortly: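 The SH-SY5Y reporter protocol was run at 3 concentrations up to 38.3 uM (primary) or 11 concentrations (follow-up): 16 h compound, 100 nM thapsigargin for 4 h, then extracellular luciferase luminescence.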

The target in assay [9] is Cytochrome P450 2D6 (Homo sapiens) (UniProt P10635). In words: qHTS Assay for Inhibitors and Substrates of Cytochrome P450 2D6 (AID 891; active = well fitted curve in the direction sought with a large enough effect; an effect the other way counts as inactive or inconclusive; also: potency is read from the fitted curve at half-maximal effect; nearly all actives have a fitted effect of over 60% in size). Conditions: recombinant CYP2D6, luciferin-ME EGE luminescence; series mostly up to 57.1 µM. A digest of the protocol:
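Luminescent read-out of luciferin formed by 5 nM human CYP2D6 demethylating 30 uM Luciferin-ME EGE (Km level) over 60 min at room temperature after NADPH regeneration addition. Data normalized to full inhibition by 1.43 uM quinidine.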

Assay [10] in a line: qHTS Assay for Identification of Small Molecule Agonists for Hypoxia Response Element Signaling Pathway (AID 914; active = well fitted activation curve with a large enough effect in the signal ratio, with a control signal flat, not every such curve was filed as active; the % refers to the signal ratio; also: % of control where 0% means no effect). Conditions: ME-180 (cervical carcinoma) HRE-bla reporter, beta-lactamase ratio, CoCl2, 17 h; activation: active compounds read high. A digest of the protocol: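 HRE-bla ME-180 cells with beta-lactamase reporter under hypoxia response element, compounds with EC50 CoCl2 for 17 hours at 37 C. CCF4 substrate, 460nm/530nm emission ratio gave %Activity; AC50 from titration series.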

Assay [11] addresses Cytochrome P450 2C9 (Homo sapiens) (UniProt P11712). In words: qHTS Assay for Inhibitors and Substrates of Cytochrome P450 2C9 (AID 883; active = well fitted curve in the direction sought with a large enough effect; an effect the other way counts as inactive or inconclusive; also: % is scaled to controls: 0 for no effect and ±100 for the full control effect; nearly all actives have a fitted effect of over 60% in size). Conditions: recombinant CYP2C9, luciferin-H luminescence, 60 min; series mostly up to 57.1 µM. A digest of the protocol: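 10nM CYP2C9 + 100uM Luciferin-H (=KM), 25mM KPO4; cpd 10 min 37C; NADPH regen, 60 min 37C; stop/detect with P450 Glo-Buffer 20 min; luminescence. Norm. to 57uM sulphaphenazole as full inhibition.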

The target of assay [12] is Cytochrome P450 3A4 (Homo sapiens) (UniProt P08684). In words: qHTS Assay for Activators of Cytochrome P450 3A4 (AID 885; active = well fitted curve in the direction sought with a large enough effect; an effect the other way counts as inactive or inconclusive; also: nearly all actives have a fitted effect of over 65% in size; also: potency is read from the fitted curve at half-maximal effect). Conditions: recombinant CYP3A4, Luciferin-PPXE luminescence, 60 min; series mostly up to 57.1 µM. A digest of the protocol:
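Human CYP3A4 dealkylates Luciferin-PPXE to luciferin, which luciferase detection converts to light. Substrate was at its KM (25uM), buffer 200mM KPO4, reaction 60 min at RT.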

Assay [13] shares this target. In words: qHTS Assay for Inhibitors and Substrates of Cytochrome P450 3A4 (AID 884; active = well fitted curve in the direction sought with a large enough effect; an effect the other way counts as inactive or inconclusive; also: % is scaled to controls: 0 for no effect and ±100 for the full control effect; nearly all actives have a fitted effect of over 50% in size). The following applies: recombinant CYP3A4, Luciferin-PPXE luminescence; series mostly up to 57.1 µM. A digest of the protocol:
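Luminescent readout of luciferin produced by CYP3A4 (20 nM) dealkylation of Luciferin-PPXE, 25 uM (its KM). NADPH-driven reaction ran 60 min at RT after 10 min compound preincubation; data scaled to 57 uM ketoconazole as 100% inhibition.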

Sequence of Cytochrome P450 1A2 (Homo sapiens) (P05177 whole entry, looked up): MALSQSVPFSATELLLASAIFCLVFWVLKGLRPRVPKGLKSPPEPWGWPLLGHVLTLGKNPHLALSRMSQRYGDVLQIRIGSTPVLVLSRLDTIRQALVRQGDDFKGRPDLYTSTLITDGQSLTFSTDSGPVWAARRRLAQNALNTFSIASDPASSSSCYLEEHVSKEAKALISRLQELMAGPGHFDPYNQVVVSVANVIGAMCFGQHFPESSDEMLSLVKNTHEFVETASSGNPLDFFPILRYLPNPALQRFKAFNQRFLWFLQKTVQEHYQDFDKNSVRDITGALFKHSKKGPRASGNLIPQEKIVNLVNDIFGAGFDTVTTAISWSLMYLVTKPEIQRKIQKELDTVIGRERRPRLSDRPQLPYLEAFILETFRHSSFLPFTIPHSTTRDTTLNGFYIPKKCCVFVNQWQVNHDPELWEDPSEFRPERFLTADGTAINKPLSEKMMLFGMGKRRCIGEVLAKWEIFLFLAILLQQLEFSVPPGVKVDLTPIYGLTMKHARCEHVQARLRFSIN
Sequence of Cytochrome P450 3A4 (Homo sapiens) (P08684 whole entry, looked up): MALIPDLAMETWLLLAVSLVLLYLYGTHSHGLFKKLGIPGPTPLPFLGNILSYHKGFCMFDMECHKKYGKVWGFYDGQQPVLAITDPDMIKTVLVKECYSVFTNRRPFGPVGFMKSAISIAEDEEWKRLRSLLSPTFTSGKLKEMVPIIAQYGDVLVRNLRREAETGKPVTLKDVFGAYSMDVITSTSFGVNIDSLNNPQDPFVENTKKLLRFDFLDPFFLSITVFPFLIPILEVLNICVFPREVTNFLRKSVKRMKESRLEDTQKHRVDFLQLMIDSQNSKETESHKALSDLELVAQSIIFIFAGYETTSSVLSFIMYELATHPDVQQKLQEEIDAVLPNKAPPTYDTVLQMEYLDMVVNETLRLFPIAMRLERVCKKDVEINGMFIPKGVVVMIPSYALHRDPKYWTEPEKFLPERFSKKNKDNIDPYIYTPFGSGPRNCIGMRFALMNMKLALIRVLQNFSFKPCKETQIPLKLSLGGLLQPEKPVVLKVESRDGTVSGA
Sequence of Glucocorticoid receptor (Homo sapiens) (P04150 whole entry, looked up, the tested form may be a part): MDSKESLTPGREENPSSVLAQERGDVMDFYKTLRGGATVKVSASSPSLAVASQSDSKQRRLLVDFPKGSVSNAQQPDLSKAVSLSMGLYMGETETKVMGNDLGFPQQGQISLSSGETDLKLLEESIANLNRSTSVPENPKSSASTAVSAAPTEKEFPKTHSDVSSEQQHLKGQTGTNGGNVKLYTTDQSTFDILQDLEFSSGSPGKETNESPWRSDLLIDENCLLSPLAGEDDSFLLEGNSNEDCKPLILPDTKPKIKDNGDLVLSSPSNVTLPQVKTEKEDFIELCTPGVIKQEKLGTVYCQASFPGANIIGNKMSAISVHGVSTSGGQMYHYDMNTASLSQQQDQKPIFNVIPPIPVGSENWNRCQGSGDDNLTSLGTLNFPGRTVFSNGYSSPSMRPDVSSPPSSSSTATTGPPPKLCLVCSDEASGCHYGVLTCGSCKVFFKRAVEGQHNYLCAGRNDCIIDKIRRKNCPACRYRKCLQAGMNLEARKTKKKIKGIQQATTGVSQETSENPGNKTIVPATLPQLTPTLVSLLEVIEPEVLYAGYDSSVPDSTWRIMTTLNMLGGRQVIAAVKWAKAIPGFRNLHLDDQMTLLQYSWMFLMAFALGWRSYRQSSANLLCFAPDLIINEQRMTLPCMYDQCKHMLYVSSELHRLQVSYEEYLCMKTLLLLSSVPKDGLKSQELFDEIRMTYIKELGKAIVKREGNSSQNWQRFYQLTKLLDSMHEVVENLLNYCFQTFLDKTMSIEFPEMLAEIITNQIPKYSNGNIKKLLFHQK
Sequence of Cytochrome P450 2D6 (Homo sapiens) (P10635 whole entry, looked up): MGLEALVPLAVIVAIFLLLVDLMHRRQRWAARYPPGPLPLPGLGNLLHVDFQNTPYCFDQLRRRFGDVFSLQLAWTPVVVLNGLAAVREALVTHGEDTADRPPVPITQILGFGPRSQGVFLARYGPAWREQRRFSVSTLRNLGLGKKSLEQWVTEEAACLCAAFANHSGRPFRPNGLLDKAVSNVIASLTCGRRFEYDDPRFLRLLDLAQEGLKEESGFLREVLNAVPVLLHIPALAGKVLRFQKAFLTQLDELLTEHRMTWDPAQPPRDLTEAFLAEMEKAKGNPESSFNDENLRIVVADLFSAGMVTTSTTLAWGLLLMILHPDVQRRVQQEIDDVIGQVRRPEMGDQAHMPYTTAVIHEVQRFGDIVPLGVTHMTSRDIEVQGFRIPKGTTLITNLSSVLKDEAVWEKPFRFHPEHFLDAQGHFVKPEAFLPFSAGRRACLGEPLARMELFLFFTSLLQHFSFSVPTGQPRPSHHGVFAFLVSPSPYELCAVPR
Sequence of Cytochrome P450 2C9 (Homo sapiens) (P11712 whole entry, looked up): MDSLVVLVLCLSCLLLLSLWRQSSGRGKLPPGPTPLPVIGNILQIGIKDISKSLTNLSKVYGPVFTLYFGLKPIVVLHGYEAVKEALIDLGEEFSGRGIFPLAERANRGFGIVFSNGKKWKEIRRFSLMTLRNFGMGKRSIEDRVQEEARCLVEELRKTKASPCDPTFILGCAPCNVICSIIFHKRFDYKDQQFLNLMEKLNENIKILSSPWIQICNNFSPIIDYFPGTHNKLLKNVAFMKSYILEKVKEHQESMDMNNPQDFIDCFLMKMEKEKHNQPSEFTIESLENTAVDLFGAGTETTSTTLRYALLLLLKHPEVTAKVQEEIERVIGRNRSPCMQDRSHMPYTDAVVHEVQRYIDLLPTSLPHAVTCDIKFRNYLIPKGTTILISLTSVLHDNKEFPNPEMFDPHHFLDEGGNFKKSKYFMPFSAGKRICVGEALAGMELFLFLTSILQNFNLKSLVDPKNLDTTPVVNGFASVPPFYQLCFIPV

As for `Cn1cccc1C(=O)N1CCC2(CC1)CCN(c1ccccn1)CC2`, the results for the Potency in assay [1], in assay [3] and in assay [5] were more than 11.4 µM, 15.8 µM (active) and more than 46 µM, respectively. Moreover, in assay [2], the activity change, negative = inhibition was -0.389%. The activity, negative = inhibition in [4] was -4.58%. The Potency entry in assay [6] and in [7] was “inactive” each time. In [8], the outcome was inactive.

`O=S(=O)(c1ccccc1)N1CCC2(CC1)CN(Cc1ccccc1)C2`: the Potency in assay [1] is more than 11.4 µM; in assay [5] it was more than 46 µM; in assay [9], 0.158 µM (active). For the same compound, in [2], the activity change, negative = inhibition is 7.31%. Also, the Potency result in assay [3], in [6] and in assay [7] was “inactive” throughout. Besides, the activity, negative = inhibition in [4] was 2.83%. Further, the activation in [10] was 8.23%. Moreover, the result in assay [8] was inactive.

Take `O=C(Nc1ccccc1)N1CC2(CCN(C(=O)c3cc(C(F)(F)F)cc(C(F)(F)F)c3)CC2)C1`: the results for the Potency in [1] and in assay [5] were more than 11.4 µM and more than 46 µM, respectively. Besides, the activity change, negative = inhibition in assay [2] is 12.7%. Besides, the Potency entry in assay [3], in assay [6], in [7] and in assay [11] was “inactive” in each case. Moreover, in assay [8], the result was inactive.

As to `Cn1cccc1C(=O)N1CCC2(CCCN(c3ccccn3)C2)CC1`, the Potency in assay [1] was more than 11.4 µM; in assay [3] it was 20 µM (active); in assay [5], more than 46 µM. The activity change, negative = inhibition in assay [2] was -9.86%. The activity, negative = inhibition in assay [4] is -6.89%. For the same compound, the Potency result in [6], in [7] and in assay [12] was “inactive” each time. The result in assay [8] was inactive.

For `N#Cc1cccc(NC(=O)N2CCCC3(CCN(C(=O)c4cc(C(F)(F)F)cc(C(F)(F)F)c4)CC3)C2)c1`, the results for the Potency in assay [1], in assay [3] and in assay [5] were more than 11.4 µM, 6.31 µM (active) and more than 46 µM, respectively. Further, the activity change, negative = inhibition in [2] is -21.5%. The activity, negative = inhibition in [4] is -13.7%. The Potency result in [6] was “inactive”. In addition, the activation in assay [10] was -10.4%. Also, in assay [8], the result was inactive.

Regarding `O=C(c1ccncc1)N1CCC2(CCCN(Cc3ccccc3)C2)CC1`, the Potency in assay [1] was more than 11.4 µM; in assay [5], more than 46 µM. Further, the activity change, negative = inhibition in [2] was -9.7%. The Potency result in [3], in [6], in assay [7] and in [12] was “inactive” throughout. Also, in [4], the activity, negative = inhibition is -8.26%. Further, the result in [8] was inactive.

`CC(=O)N1CCC2(CC1)CCN(C(c1ccccc1)c1ccccc1)CC2`: the Potency in assay [1] is more than 11.4 µM; in [5] it was more than 46 µM; in assay [12], 25.1 µM (active); in [9], 7.94 µM (active). Besides, the activity change, negative = inhibition in assay [2] was -6.19%. In addition, the Potency entry in assay [3], in assay [6], in [7] and in assay [13] was “inactive” in each case. Further, the activity, negative = inhibition in [4] is -5.71%. In addition, the result in assay [8] was inactive.
